Screens from PubChem.
MazEF act: activators of E. coli MazEF toxin-antitoxin RNase; P0AE70; FAM/BHQ RNA-DNA oligo cleavage fluorescence, 5 h; activation, % at 20 µM; 350,000 compounds, 0.32% hits; AID 504720; in the data active means activation above about 50%
Target sequence (P0AE70 whole entry, looked up): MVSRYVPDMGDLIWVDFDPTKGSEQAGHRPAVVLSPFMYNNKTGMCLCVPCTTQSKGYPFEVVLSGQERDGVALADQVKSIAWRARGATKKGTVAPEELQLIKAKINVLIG
PfHsp40 rescue: compounds rescuing yeast from Plasmodium falciparum HSP40 toxicity; S. cerevisiae expressing PfHsp40, growth rescue, ATP luminescence; growth rescue, % at 12.5 µM; 340,000 compounds, 0.68% hits; in the data active means growth rescue above about 28%, passing the limit was not always enough; inconclusive means no clear call, values can overlap the other calls;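 further: yeast W303a lacking pdr1 and pdr3 grown in galactose medium; growth measured after three days at 30 °C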
PrPC TRFRET: inhibitors of human cell surface prion protein PrPC; P04156; TR-FRET read-out; inhibition, % at 13.8 µM; 370,000 compounds, 0.43% hits; AID 720596; in the data active means inhibition above about 24%; further: 0% = median of the test wells and 100% = reference compound wells
PrP UTR inh: suppresses PrP 5' UTR mRNA reporter expression. cell-based PrP 5' UTR mRNA reporter, plate reader. inhibition, % (test concentration not listed). 340,000 compounds, 0.35% hits. AID 488862; in the data active means inhibition above about 52%; further: 0 = median of the neutral control wells
SSB-PriA inh: blocks PriA binding to SSB C-terminal tail; AlphaScreen SSBct-PriA binding, biotinylated peptide; inhibition, % at 33 µM; 430,000 compounds, 0.6% hits; AID 1272365; in the data active means inhibition mostly above about 37%, no sharp cut-off; inactive means mostly below about 20%;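 further: plate controls were negative control peptide for no effect and reference peptide for full effect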
PrP UTR cherry: prion 5' UTR mRNA inhibition, cherry-pick retest. shares compounds with PrP UTR inh. cell-based prion protein 5' UTR reporter, plate reader. inhibition, % at 2.5 µM. 1,100 compounds, 48% hits. AID 504592; in the data active means inhibition above about 54%; inconclusive means no clear call, values can overlap the other calls
An asterisk follows results filed as active; u = inconclusive; x = no result shown. Shown are actives, neighbours in structure and some others; about 1.8% of the full set was active somewhere.

SMILES	MazEF act	PfHsp40 rescue	PrPC TRFRET	PrP UTR inh	SSB-PriA inh	PrP UTR cherry
O=C(CSc1ccc(-c2cccnc2)nn1)Nc1ccc(F)cc1F	-2	1	6	-42	-4	x
O=C(CSc1nnc(CNC(=O)c2ccccc2)o1)NCC1CCCO1 (centres undefined)	-6	1	3	0	-8	x
N#CCC[C@@H]1CC[C@]2(CCCN(Cc3ccccc3)C2)O1	x	x	4	x	x	x
Cc1ccc2nc3sc(C(=O)N4CCOCC4)c(N)c3cc2c1	6	-1	-4	86*	-14	69*
Cc1cc(-c2ccccc2)nc2oc(C(=O)NN)c(N)c12	12	0	-13	72*	-7	1
COc1ccc(-c2sc3ccccc3c2-c2ccc(OCCN(C)C)cc2)cc1	11	19	-1	-4	25	x
Cc1ccc(C(=O)/C=C/Nc2ccccn2)cc1	4	0	3	76*	x	62*
Cc1nc(SCC(=O)Nc2nccs2)c(C#N)c(C)c1C	2	-1	-3	71*	-2	69*
CNCC(=O)O	8	2	7	92*	-6	8
COc1cc2c(c(OC)c1OC)-c1ccc(O)c(=O)cc1C(NC(C)=O)CC2 (centres undefined)	11	0	-12	63*	-1	86*
O=C(Nc1nnc(-c2cccs2)s1)c1cccc(F)c1	3	0	2	74*	-1	-44
COc1ccc(-c2nsc3c(N4CCCCC4)ncnc23)cc1	1	0	0	72*	-5	70*
CCN(CC)C1CCCCC1NS(=O)(=O)c1ccc(Cl)cc1 (centres undefined)	6	0	9	80*	-10	-8
CC(C)(C)c1ccc(-c2cc(N)n[nH]2)cc1	1	0	-1	64*	-5	u
COc1ccc(-n2ncc3c(N(C)C4CCCCC4)ncnc32)cc1	12	1	12	78*	0	66*
Cc1ccc(-c2cc3c(N=O)c4ccccc4c-3n[nH]2)cc1	15	-1	-7	79*	1	81*
O=C1C(Cl)=C(NCCCN2CCOCC2)C(=O)N1CCc1ccccc1	-5	-2	-14	2	-7	x
Nc1ncnc(Oc2cccc3cccnc23)c1[N+](=O)[O-]	12	0	-14	67*	1	32
c1ccc(-c2nc3ccccc3[nH]2)cc1	-18	-1	3	-43	-12	x
CN(C)c1ccc2c(c1)C(=NO)c1ccccc1-2	8	7	x	68*	53*	-73
O=C(O)c1cncc2c1NCCC2	x	x	x	x	-5	x
COCCCNC(=S)N/N=C/c1ccccc1O	8	-1	3	-34	x	x
COc1cc2c(c(OC)c1OC)-c1ccc(SC)c(=O)cc1C(NC(=O)c1ccccc1)CC2 (centres undefined)	5	-2	-3	56*	-2	83*
CCOC(=O)C1(CCc2ccccc2)CCN(C(=O)CCn2cncn2)CC1	3	0	-1	81*	-1	-48
Cc1ccccc1NS(=O)(=O)c1ccc(OCCNS(C)(=O)=O)cc1	3	2	6	-5	-1	x
SMILES	MazEF act	PfHsp40 rescue	PrPC TRFRET	PrP UTR inh	SSB-PriA inh	PrP UTR cherry
CCCCNC(=O)COC(=O)c1ccc(NS(=O)(=O)c2ccc3c(c2)OCCO3)cc1	-10	0	-2	-23	-17	x
O=C(CNC(=O)c1ccc(S(=O)(=O)N2CCCC2)cc1)NN=Cc1c(Cl)cccc1Cl	x	x	x	x	-5	x
O=C(CN1C(=O)NC(c2ccccc2)(c2ccccc2)C1=O)NCc1ccccc1	-2	-1	4	-1	-19	x
COc1cc(OC)c(C=NNC(=O)c2ccncc2)cc1Br	x	x	x	x	-13	x
COc1ccc(-c2cc(-c3cccs3)c(C#N)c(SCC(=O)NCc3ccco3)n2)cc1	-28	-1	x	68*	31	86*
O=C(Cc1ccc(Cl)cc1)Nc1ccc(C(=O)N2CCOCC2)cc1	-9	0	2	63*	-13	-12
Cc1ccc2sc(N(CCCN(C)C)C(=O)c3nc4ccccc4s3)nc2c1C	-10	1	5	-19	0	x
COc1ccccc1CNC(=O)CCNS(=O)(=O)/C=C/c1ccc(C)cc1	3	1	-4	-11	-1	x
COc1ccc(-c2nc3ccccn3c2NCc2ccc3c(c2)OCO3)cc1	0	1	-7	-32	37	x
COc1ccc(NC(=O)C(=O)NCC(c2ccco2)N2CCc3ccccc32)cc1 (centres undefined)	0	0	x	53*	-10	80*
O=C(CCc1ccccc1)NN=Cc1cc(Br)ccc1O	x	x	x	x	1	x
COc1ccc(Cl)cc1NC(=O)CN1CCc2ccccc21	1	-1	7	-2	13	x
COc1ccc(NC2Oc3cc4c(cc3C(c3cc(OC)c(OC)c(OC)c3)C2C)OCO4)cc1 (centres undefined)	-9	-1	9	61*	12	36
O=c1c2ccccc2oc2cc(C#Cc3ccccn3)ccc12	-21	0	3	-35	-9	x
Cc1ccc(S(=O)(=O)N(C)c2c(C)ccc(S(=O)(=O)Nc3ccncc3)c2C)cc1	-6	-2	4	-3	4	x
O=C(C1COc2ccccc2O1)N(CCCn1ccnc1)c1nc2ccc(F)cc2s1 (centres undefined)	x	x	x	x	69	x
CCN1CCN(C(=O)C(N)Cc2ccccc2)CC1 (centres undefined)	4	0	-10	-17	-8	x
CC(=O)O[C@H]1C[C@@H]2OC3C=C(C)CCC3(C)[C@@]1(C)[C@@]21CO1 (some centres undefined)	5	x	88*	72*	2	59*
Cc1nc2cc(-c3ccccc3)sc2c(=O)n1N	11	-1	-2	81*	-8	78*
Cc1ccc(C2(SCC(N)C(=O)O)c3ccccc3-c3ccccc32)cc1 (centres undefined)	-7	0	6	89*	-3	-9
CC(C)c1ccc(OCC(=O)NNC(=O)c2cnccn2)cc1	1	1	-5	62*	-4	3
CC(C)(C)C(=O)Nc1ccc(NC(=O)c2ccco2)nc1	1	-1	-10	88*	12	94*
O=C(c1ccc(CN2CCc3ccccc3C2)cc1)N1CCc2ccccc2C1	0	-1	3	0	-11	x
Cc1ccc2nc(C)cc(C(=O)OCC(=O)Nc3c(C)n(C)n(-c4ccccc4)c3=O)c2c1	5	0	7	-4	4	x
